Screening data as filed in PubChem BioAssay.
Exocytosis inh: LAMP-1 surface exposure blockers, TALL-104 cells – cell-based, flow cytometry, MLPCN library, primary screen | inhibition, % at 10 µM | TALL-104 LAMP-1 surface exposure; cells stimulated with thapsigargin and PMA | hit rate 0.66% among 360,000;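 active = inhibition above about 55%, limit read from the data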
TLR9-MyD88 block: inhibitors of TLR9-MyD88 association in cells, primary screen, cell-based, CHO, BLA complementation, fluorescence; Toll-like receptor 9 (Homo sapiens) + Myeloid differentiation primary response protein …; CCF4 FRET ratio; inhibition, % at 4.98 µM; hit rate 0.21% among 340,000; AID 504734, 2011;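 active = inhibition above the mean over all tested compounds plus 3 SD, cut at about 21% in these data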;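 note: 0% = DMSO only wells and 100% = clavulanate BLA inhibitor control wells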
ABHD5 PLIN5 PPI: ABHD5-PLIN5 interaction inhibitors, primary screen, cell lysate, split luciferase complementation, luminescence. Perilipin-5 (Homo sapiens) + 1-acylglycerol-3-phosphate O-acyltransferase ABHD5 (Homo …. Split G. princeps luciferase complementation, 4 h. inhibition, % at 4 µM. hit rate 0.78% among 360,000. AID 602281, 2012;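 active = inhibition above the mean inhibition across every tested compound plus 3 SD, cut at about 22% in these data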;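 note: 0% = DMSO only wells and the 100% control is not disclosed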
NOD2 RIPK2 PPI: NOD2-RIPK2 binding disruptors in cells, primary screen, fluorescence, CHO cells, BLA complementation; Receptor-interacting serine/threonine-protein kinase 2 (Homo sapiens), O43353; CCF4 ratio; inhibition, % at 4.98 µM; hit rate 0.38% among 360,000; AID 624267, 2012; in the data active = inhibition above about 21%;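 note: 0% = vehicle only and 100% = reference blocker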
Target sequence (O43353 whole entry, looked up): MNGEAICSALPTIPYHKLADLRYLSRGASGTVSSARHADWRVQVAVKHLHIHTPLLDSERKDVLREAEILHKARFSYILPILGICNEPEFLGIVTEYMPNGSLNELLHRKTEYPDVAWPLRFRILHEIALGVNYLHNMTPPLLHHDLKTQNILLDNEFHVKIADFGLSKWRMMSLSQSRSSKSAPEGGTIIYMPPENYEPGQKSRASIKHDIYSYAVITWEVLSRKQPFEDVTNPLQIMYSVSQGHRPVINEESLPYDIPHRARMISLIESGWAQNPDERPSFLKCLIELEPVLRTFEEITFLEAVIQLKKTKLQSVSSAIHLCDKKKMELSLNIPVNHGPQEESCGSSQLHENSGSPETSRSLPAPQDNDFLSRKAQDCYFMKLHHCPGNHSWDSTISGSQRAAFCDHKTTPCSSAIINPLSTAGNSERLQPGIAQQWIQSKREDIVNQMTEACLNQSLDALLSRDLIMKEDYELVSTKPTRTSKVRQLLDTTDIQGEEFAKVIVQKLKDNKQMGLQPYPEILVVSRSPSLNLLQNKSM
TLR4 MyD88 comp: inhibitors of TLR4-MyD88 association in cells, primary screen, cell-based, HeLa CL3-4, BLA complementation, FRET ratio | Toll-like receptor 4 (Homo sapiens) + Myeloid differentiation primary response protein … | HeLa CL3-4 TLR4/MyD88 BLA complementation | inhibition, % at 8.4 µM | hit rate 0.18% among 200,000; in the data active = inhibition above about 25%;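 note: 0% = vehicle and 100% = reference inhibitor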
Beta2AR agonist: beta2AR agonists driving receptor internalization, primary screen, cell-based, FAP fluorogen, flow cytometry; Beta-2 adrenergic receptor (Homo sapiens), P07550; Am2.2-beta2AR cells; response, % (test concentration not listed); hit rate 0.43% among 340,000;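 active = response above a set limit, near 3 SD of response in nonfluorescent compounds, cut at about 42% in these data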
ABHD5-PLIN5 conf: ABHD5-PLIN5 interaction inhibitors, confirmation, biochemical, luminescence; shares compounds with ABHD5 PLIN5 PPI; inhibition, % at 4 µM; hit rate 67% among 2,200; in the data active = inhibition above about 23%;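 note: 0% = DMSO vehicle wells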
HNF4 counter: HNF4 dimerization inhibitors, counter-screen for ABHD5-PLIN5 interaction inhibitor project, biochemical, split-luciferase complementation, luminescence; shares compounds with ABHD5 PLIN5 PPI; inhibition, % at 4 µM; hit rate 77% among 2,200;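 active = mean inhibition across replicate wells exceeding the computed hit threshold, cut at about 13% in these data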;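 note: light from luciferase halves that rejoin when HNF4 fusion proteins dimerize; 0% = DMSO only wells and the 100% control is not given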
* hit, by the source's call; nt = no result shown. Sampled rows, rich in hits. Any-hit rate of the full collection: about 2%.

SMILES	Exocytosis inh	TLR9-MyD88 block	ABHD5 PLIN5 PPI	NOD2 RIPK2 PPI	TLR4 MyD88 comp	Beta2AR agonist	ABHD5-PLIN5 conf	HNF4 counter
Nc1nc(Sc2ccc([N+](=O)[O-])c3nonc23)c2[nH]cnc2n1	27	-14	53*	-7	nt	13	83*	110*
O=C1/C(=C/c2ccccc2[N+](=O)[O-])COc2ccccc21	84*	-4	58*	13	14	8	79*	76*
O=c1[nH]cnc2c1N=C(c1cccc([N+](=O)[O-])c1)CC(c1ccccc1)N2 (configuration not stated)	4	-17	45*	-5	-13	-3	10	26*
Cc1[nH]c2ccccc2c1/C=N/NC(=O)c1ccccc1	-4	3	0	4	nt	-1	nt	nt
Cc1noc(C)c1C(=O)OC(C)C(=O)c1c[nH]c2ccccc12 (configuration not stated)	0	1	7	-4	nt	nt	nt	nt
Cc1[nH]c2ccccc2c(=O)c1C(=O)/C=C/c1ccccc1	-1	-1	32*	7	nt	3	63*	56*
Cc1cc(-c2nn(-c3ccccc3F)cc2CN2CCN(c3ccncc3)CC2)c(C)s1	11	14	28*	12	4	20	7	-3
Cc1[nH]nc2c1C(c1ccc(-c3ccc(Cl)cc3)o1)C(C#N)=C(N)O2 (configuration not stated)	0	-4	28*	5	-5	-1	17	44*
Cc1ccc2nc(N(CCCN(C)C)C(=O)COc3ccc(Cl)cc3)sc2c1	10	5	26*	15	0	31	16	0
O=C(Cn1cnc2c(cnn2-c2ccc(F)cc2)c1=O)NCc1ccco1	2	0	1	-2	-7	-6	nt	nt
COC(=O)c1cn(C(=O)c2cc(C)cc(C)c2)c2ccccc12	1	-7	5	-1	6	1	nt	nt
N=c1c(S(=O)(=O)c2ccccc2)cc2c(=O)n3ccccc3nc2n1Cc1ccco1	2	13	25*	15	4	6	11	25*
Cc1ccc2c(c1)C(=O)C(=O)N2Cc1ccc(Cl)cc1	-6	-6	33*	20	nt	13	37*	52*
Cc1cc(C(=O)COC(=O)/C=C/c2ccco2)c(C)n1C	-4	-1	11	-3	nt	-6	nt	nt
CC(C)(C)c1cc(=O)n(-c2ccccc2)[nH]1	8	4	26*	1	0	11	-20	-17
CC(C)n1c(=NC(=O)c2ccco2)c(C#N)cc2c(=O)n3ccccc3cc21	1	-32	27*	-29	-12	6	29*	54*
Cc1cc2c(SCC(=O)Nc3cccc(O)c3)ncnc2s1	8	-2	-2	-7	nt	-63	nt	nt
Cc1ccc([N+](=O)[O-])cc1NC(=O)CSc1nncn1-c1ccccn1	-18	1	24*	-9	nt	-11	-2	5
COc1ccc(CN2C(=O)COc3ccccc3C2c2nc3ccccc3[nH]2)cc1 (configuration not stated)	-4	nt	1	1	nt	nt	nt	nt
O=C(NC1CCCCC1)C(C1CC1)n1c(=O)c(-c2ccco2)nc2ccccc21 (configuration not stated)	-2	nt	66*	-9	nt	nt	71*	34*
CC[N+]1(C)CCC(O)(/C=C/c2ccccc2)C(C(=O)/C=C/c2ccccc2)C1 (configuration not stated)	43	5	45*	2	nt	10	93*	109*
